Data on 40 molecules can be found in PubChem BioAssay (Tox21).

Records with an inconclusive call do not appear. The source made the active and inactive calls. Calls follow the shape of the dose curve; as a rule, active = well fitted cell-killing curve with a large enough effect in the repeat runs; inconclusive = weak or mixed curves; inactive = flat fitted curve, though single readings scatter.
% is scaled to controls: 0 for no effect and ±100 for the full control effect.

The nature of this assay: qHTS assay to identify small molecule antagonists of the TGF-beta/Smad signaling pathway - cell viability counter screen (AID 1346824). Also: nearly all actives have a fitted effect of over 50% in size. The note with it: SBE-bla HEK293T viability, CellTiter-Glo luminescence; series mostly up to 76.8 µM; viability change, negative = cytotoxic: at the top concentration. An excerpt: U.S. Tox21 Program National Center for Advancing Translational Sciences [NCATS] NIH Chemical Genomics Center [NCGC] U.S. Environmental Protection Agency [EPA] National Institutes of Environmental Health Sciences [NIEHS] National Toxicology Program [NTP] U.S. Food and Drug Administration [FDA] Tox21 Assay Overview: Transforming growth factor beta (TGF-beta) superfamily consists of a large number of structurally related dimeric proteins that act as hormones or local mediators in regulating a wide range of biological functions. This superfamily includes TGF-betas themselves, the bone morphogenetic proteins (BMPs) and the activins. These ligands induce oligomerization of serine/threonine receptor kinases and phosphorylate the cytoplasmic signaling molecules of Smad protein family. CellSensor SBE-bla HEK 293T cell line (Life Technologies, Carlsbad, CA), responsive to TGF-beta was used to screen Tox21 10K compound library for identification of agonists/antagonists of the Smad signaling pathway. This cell line contains a beta-lactamase reporter gene under control of the Smad binding element (SBE) stably integrated into HEK 293T cells. Also cytotoxicity of the compounds was tested in parallel by measuring the cell viability using CellTiter-Glo assay system in the same wells.
Tox21 Assay Protocol Summary: SBE-bla HEK 293T cells were dispensed at 4,000/well in 5 uL of assay medium into black wall/clear-bottom 1536-well plates using a Multidrop Combi (ThermoFisher Scientific, Waltham, MA) dispenser. After the assay plates were incubated at 37 C and 5% CO2 for an overnight, 23 nL of compounds dissolved in DMSO, positive controls or DMSO only was transferred to the assay plate by a Pintool station (Kalypsys, San Diego, CA). Compound transfer was followed by the addition of 1 uL of 0.25 ng/mL TGF-beta1 or assay buffer using two separate tips of Flying Reagent Dispenser (FRD, Aurora Discovery, San Diego, CA). The assay plates were incubated at 37 C and 5% CO2 for 5 hr. One uL of LiveBLAzer B/G FRET substrate (Life Technologies) was added using a Flying Reagent Dispenser (FRD, Aurora Discovery, San Diego, CA) and the plates were incubated at room temperature for 2 hr. Fluorescence intensity (405 nm excitation, 460 nm and 530 nm emissions) was measured using an Envision plate reader (PerkinElmer, Shelton, CT). For cytotoxicity read, 4 uL of CellTiter-Glo reagent (Promega Corporation, Madison, WI) was added to each well of the assay plates using FRD. After 30 min incubation at room temperature, the luminescence intensity was measured using ViewLux plate reader (PerkinElmer).
With `O=C1c2ccccc2C(=O)c2c1ccc(O)c2O`, the “viability change, negative = cytotoxic” value was 0.845% [at 35.3 µM] (inactive).

For the molecule `CC(CC(C#N)(c1ccccc1)C(C)C)N(C)C` (stereo not given), the “viability change, negative = cytotoxic” value is -9.01% [at 35.3 µM] (inactive). As for `COc1cc(C)c(Cc2cnc(N)nc2N)cc1OC`, the figure is 0.341% [at 35.3 µM] (inactive); as for `O=[N+]([O-])c1ccc(Cl)cc1Cl`, 4.09% (inactive); as for `O=C(Nc1ccccc1)c1cc([N+](=O)[O-])ccc1Cl`, -0.256% (inactive). As for `CCC(C)CCCC(C)(C)O` (stereo not given), the figure is 0.926% (inactive). As for `CCCCCCCCS`, the figure is -8.28% (inactive); as for `Cc1ccc(NC(=O)c2ccc(CN3CCN(C)CC3)cc2)cc1Nc1nccc(-c2cccnc2)n1`, 3.8% [at 35.3 µM] (inactive).

For `O=Cc1ccc([N+](=O)[O-])cc1`, the “viability change, negative = cytotoxic” value was 2.61% (inactive). As to `CCC(CC)C(=O)O`, the “viability change, negative = cytotoxic” value was 3.95% (inactive).

Turning to `COc1ccnc2c1CCCCC2S(=O)c1nc2ccccc2[nH]1` (stereo not given), the “viability change, negative = cytotoxic” value was -4.76% [at 35.3 µM] (inactive).

Turning to `CC(C)CCCCCOC(=O)CS`, the “viability change, negative = cytotoxic” value is 10.2% (inactive). In the case of `O=C(OCCN1CCOCC1)c1cccnc1Nc1cccc(C(F)(F)F)c1`, the “viability change, negative = cytotoxic” value was 1.03% [at 35.3 µM] (inactive).

With `COC=O`, the viability change, negative = cytotoxic is 2.71% [at 6.97 µM] (inactive).

For `COc1cccc([C@H](O)C2CCN(CCc3ccc(F)cc3)CC2)c1OC`, the “viability change, negative = cytotoxic” value is 5.08% (inactive). As for `C=C[Si](OCC)(OCC)OCC`, the figure is 4% (inactive). For `CCCCOC(=O)CC#N` the value was -15.5% (inactive); for `CCCc1nc(C)c2c(=O)[nH]c(-c3cc(S(=O)(=O)N4CCN(CC)CC4)ccc3OCC)nn12`, 18.6% [at 35.3 µM] (inactive). As for `Clc1cccc(C(c2ccc3nc[nH]c3c2)n2ccnc2)c1` (stereo not given), the figure is -0.0958% [at 35.3 µM] (inactive). Take `CO[C@@H]1COCC[C@@H]1N[C@@H]1CC[C@@](C(=O)N2CCc3ncc(C(F)(F)F)cc3C2)(C(C)C)C1`: the “viability change, negative = cytotoxic” value is 8.93% (inactive).

With `O=C(O)c1ccncc1`, the “viability change, negative = cytotoxic” value was -15% (inactive). As to `FC1(F)C(F)(F)C(F)(F)C2(F)C(F)(C1(F)F)C(F)(F)C(F)(F)C1(F)C(F)(F)C(F)(F)C(F)(F)C(F)(F)C12F` (stereo not given), the “viability change, negative = cytotoxic” value is 6.77% (inactive). Turning to `Cc1ccc2ccccc2c1[N+](=O)[O-]`, the “viability change, negative = cytotoxic” value is 1.07% (inactive). As for `C[C@H](N)C(=O)N[C@@H](C)C(=O)NC1[C@H]2CN(c3nc4c(cc3F)c(=O)c(C(=O)O)cn4-c3ccc(F)cc3F)C[C@@H]12` (stereo not given in full), the “viability change, negative = cytotoxic” value was -7.87% [at 35.3 µM] (inactive).

Turning to `CC1=C(C)C(=O)C(C(CCCCCC(=O)O)c2ccccc2)=C(C)C1=O` (stereo not given), the “viability change, negative = cytotoxic” value was 0.357% [at 35.3 µM] (inactive).

As for `Cc1cc(N)n(-c2ccccc2)n1`, the “viability change, negative = cytotoxic” value was 3.66% (inactive). As for `COc1cc(CNC(=O)CCCC/C=C/C(C)C)ccc1O`, the figure is 1.16% (inactive); as for `O=c1[nH][nH]c2ccccc12`, 4.82% (inactive); as for `CCCCC(CC)COCCC#N` (stereo not given), -0.0499% (inactive).

For the molecule `O=C(O)c1ccc2cc(O)ccc2c1`, the “viability change, negative = cytotoxic” value was 1.46% (inactive).

`CC(=O)S[C@H](C(=O)N[C@H]1Cc2ccccc2[C@H]2CCC[C@@H](C(=O)O)N2C1=O)C(C)C`: the “viability change, negative = cytotoxic” value is -10.2% (inactive). As for `CCCCCO`, the figure is -0.496% (inactive); as for `CCOCCn1c(N2CCCN(C)CC2)nc2ccccc21`, -2.2% [at 35.3 µM] (inactive). As for `O=C1CCCN1CCO`, the figure is -17.4% (inactive); as for `CC(=O)OCC(=O)[C@@]1(O)CC[C@H]2[C@@H]3CCC4=CC(=O)C=C[C@]4(C)[C@@]3(F)[C@@H](O)C[C@@]21C`, 1.18% [at 35.3 µM] (inactive); as for `N#C[C@@H]1CC(F)(F)CN1C(=O)CNC1CC2CCC(C1)N2c1ncccn1` (stereo not given in full), 12.2% (inactive). As for `O=C(c1ccco1)N1CCNCC1`, the “viability change, negative = cytotoxic” value was 7.24% [at 35.3 µM] (inactive). With `CC(C)(O)C(=O)O`, the “viability change, negative = cytotoxic” value was -6.13% (inactive).

In the case of `O=C(O)c1ccc(O)c(O)c1`, the “viability change, negative = cytotoxic” value is 1.13% (inactive). As for `O=[N+]([O-])c1cccc(I)c1`, the figure is 0.241% (inactive).
